HT1080NT lethal: qHTS for induction of synthetic lethality in tumor cells producing 2HG: qHTS for the HT-1080-NT fibrosarcoma cell line | HT-1080-NT fibrosarcoma viability, CellTiter-Glo ATP luminescence, 48 h | Potency, µM (highest dose often 46.1 µM), for the others: top-dose activity, negative = less viability, most hits filed as cytotoxic | hit rate 1.6% among 360,000 | AID 686970, 2013;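 also: NT is the 2HG producing partner of a matched IDH1 knockdown line; 0% = DMSO-treated cells and -100% = media-only wells without cells; nearly all actives have a fitted effect of over 55% in size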
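Viability by CellTiter-Glo luminescence after 48 h compound exposure at 37C of HT-1080-NT cells (750/well, RPMI, 5% FBS). % activity scaled between DMSO wells and medium-only wells, then curve-fitted and categorized by curve class.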
HT1080 IDH1KD tx: qHTS for induction of synthetic lethality in tumor cells producing 2HG: qHTS for the HT-1080-IDH1KD cell line | hit rate 2% among 360,000 | AID 686971, 2013 | Potency, µM (highest dose often 46.1 µM), for inactives: top-dose activity, negative = toxicity, actives largely listed as cytotoxic | HT-1080 IDH1 knockdown viability, ATP luminescence, 48 h;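 also: 0% = DMSO wells and -100% = cell-free medium wells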
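Knockdown cells (IDH1KD HT-1080) received compounds 2 h after plating at 750 cells/well and were kept 48 h at 37 °C in 5% FBS RPMI. A CellTiter-Glo luminescence read gave % activity for curve fitting.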
KB-V1 MDR tox: qHTS assay for MDR1-selective chemotherapeutics: Primary screen using the drug-selected MDR subline cells KB-V1; KB-V1 MDR cells viability, CellTiter-Glo, 72 h; Potency, µM (series often up to 46.1 µM), most hits filed as cytotoxic; hit rate 3.4% among 400,000; AID 1347076, 2019; also: % is scaled to controls: 0 for no effect and ±100 for the full control effect; nearly all actives have a fitted effect of over 60% in size
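KB-V1, DMEM (no phenol red) + 10% FBS; cpd pin-transferred, titration series; 72 h, 37 degrees C; CellTiter-Glo, luminescence. Data normalized, curve-fit.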
KB-3-1 tox: qHTS assay for MDR1-selective chemotherapeutics: Primary screen using the parental adenocarcinoma cell KB-3-1. KB-3-1 viability, CellTiter-Glo ATP luminescence, 72 h. Potency, µM (top dose mostly 46.1 µM), actives largely listed as cytotoxic. hit rate 1.4% among 400,000; also: % is scaled to controls: 0 for no effect and ±100 for the full control effect; nearly all actives have a fitted effect of over 60% in size
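Parental KB-3-1 adenocarcinoma cells in phenol-red-free DMEM with 10% FBS were pin-treated with compounds at several concentrations, incubated 72 h at 37 °C, and viability read by CellTiter-Glo luminescence; concentration-effect curves were fitted after normalization.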
MCF10A rereplic: A quantitative high throughput screen for small molecules that induce DNA re-replication in MCF 10a normal breast cells; MCF 10A DNA re-replication, Hoechst nuclear intensity, 48 h; Potency, µM (titrated, usually from 46.1 µM), for inactives: at the top dose activity, positive = re-replication, actives largely listed as activators; hit rate 2.9% among 350,000; AID 624296, 2012; also: % of control where 0% means no effect; nearly all actives have a fitted effect of over 50% in size
SW480 rerep: A quantitative high throughput screen for small molecules that induce DNA re-replication in SW480 colon adenocarcinoma cells | SW480 DNA re-replication, Hoechst DNA content imaging, 48 h | Potency, µM (top dose mostly 46.1 µM), inactives show at the highest dose re-replication activation, most hits filed as activators | hit rate 1.8% among 340,000 | AID 624297, 2012; also: % of control where 0% means no effect; nearly all actives have a fitted effect of over 55% in size
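Readout is total intensity of Hoechst-stained nuclei, excited at 405 nm and collected at 500-530 nm. Compound treatment lasted 48 hr at 37 C in 5% CO2 before staining.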
* = called active by the depositor; ! = a repeat was not active; [ ] = remark or other dose. Sampled rows, rich in hits. Any-hit rate of the full collection: about 7.9%. Calls follow the shape of the dose curve; as a rule, active = well fitted curve in the direction sought with a large enough effect; inconclusive = small, poorly fitted or top-dose-only effect, or another doubt; inactive = no such curve, though single readings can be large; an effect the other way counts as inactive or inconclusive. Potency is read from the fitted curve at half-maximal effect.

COC(=O)c1cc(OC)c(OC)cc1N1C(=O)CC(C)(C)CC1=O was read as HT1080NT lethal 17.9%, HT1080 IDH1KD tx 26.0%, KB-V1 MDR tox inconclusive, KB-3-1 tox inactive, MCF10A rereplic -13.3% and SW480 rerep -1.0%.
Screening C=CCn1c(SCC(=O)c2cc(C)n(C(C)COC)c2C)nc2sc(C)c(C)c2c1=O (stereo not given) returned HT1080NT lethal -28.1%, HT1080 IDH1KD tx inconclusive, KB-V1 MDR tox 8.2µM*, KB-3-1 tox inactive, MCF10A rereplic 18.4µM* and SW480 rerep inconclusive.
COc1ccc(CNC(=O)CCc2c(C)nc3nc(CNC(=O)OC(C)(C)C)nn3c2C)cc1 was read as KB-V1 MDR tox inconclusive and KB-3-1 tox inactive.
For CCSc1nc(-c2ccc(OC)cc2)n(-c2nc3ccccc3s2)n1 the results were HT1080NT lethal 0.3%, HT1080 IDH1KD tx 12.6%, KB-V1 MDR tox 11.6µM*, KB-3-1 tox inactive, MCF10A rereplic 13.7% and SW480 rerep 5.2%.
For CSc1ccc(-c2nc3cnccn3c2Nc2ccc3c(c2)OCO3)cc1 the results were HT1080NT lethal inconclusive, HT1080 IDH1KD tx inconclusive, KB-V1 MDR tox 23.1µM*, KB-3-1 tox inconclusive, MCF10A rereplic 5.8µM* and SW480 rerep 6.7%.
Screening Cc1ccc(-n2c(SCC(N)=O)nc3c(c2=O)C2(CCCC2)Cc2ccccc2-3)cc1 returned HT1080NT lethal -5.8%, HT1080 IDH1KD tx -3.7%, KB-V1 MDR tox 10.3µM*, KB-3-1 tox inconclusive, MCF10A rereplic inconclusive and SW480 rerep -0.1%.
Screening Cc1cc(C(=O)CCl)c(C)n1-c1cccc([N+](=O)[O-])c1 returned HT1080NT lethal inconclusive, HT1080 IDH1KD tx inconclusive, KB-V1 MDR tox 23.1µM*, KB-3-1 tox 16.4µM*, MCF10A rereplic inconclusive and SW480 rerep inconclusive.
For O=C1NC[C@H](CCCCN2C[C@H](Cc3ccccc3)N(CC3CCCCC3)C(=O)C2=O)N(CCc2ccccc2)C1=O the results were HT1080NT lethal 22.5%, HT1080 IDH1KD tx 13.8%, KB-V1 MDR tox inactive and KB-3-1 tox inconclusive.
Screening COc1ccccc1C(O)c1ncc(-c2cccc(C(F)(F)F)c2)[nH]1 (stereo not given) returned HT1080NT lethal inconclusive, HT1080 IDH1KD tx -19.7%, KB-V1 MDR tox inactive and KB-3-1 tox inactive.
For Cc1ccc(-n2c(COc3ccccc3)nnc2SCC(=O)O)cc1 the results were HT1080NT lethal 10.5%, HT1080 IDH1KD tx -1.4%, KB-V1 MDR tox inactive and KB-3-1 tox inactive.
For C=C1Nc2ccccc2C(=O)N1c1ccc(C(=O)N2CCN(C(=O)c3ccco3)CC2)cc1 the results were KB-V1 MDR tox inactive and KB-3-1 tox inconclusive.
Screening COCc1cc(=O)[nH]c(SCCS(=O)(=O)c2ccc(C)cc2)n1 returned HT1080NT lethal -3.2%, HT1080 IDH1KD tx -5.7%, KB-V1 MDR tox inactive, KB-3-1 tox inactive, MCF10A rereplic -1.1% and SW480 rerep -6.1%.
`Cc1ccc2cc(C(c3nnnn3CC3CCCO3)N3CCc4ccccc4C3)c(=O)[nH]c2c1` (stereo not given) gave HT1080NT lethal 1.2%, HT1080 IDH1KD tx 0.1%, KB-V1 MDR tox inactive, KB-3-1 tox inactive, MCF10A rereplic inconclusive and SW480 rerep -6.3%.
`O=C(CSc1nnc(Cn2nnc3ccccc32)o1)N(Cc1ccc(Cl)cc1)c1ccccc1` gave HT1080NT lethal -5.0%, HT1080 IDH1KD tx 3.26µM*, KB-V1 MDR tox inactive, KB-3-1 tox 13µM*, MCF10A rereplic -14.8% and SW480 rerep 2.6%.

Source: PubChem (National Center for Advancing Translational Sciences (NCATS))
